± gives the standard deviation of the averaged measurements. Of roughly 6,500 targets only a part is listed; those with the largest changes were picked by preference.
Each target was assayed with Nc1ncnc2c1ncn2[C@@H]1O[C@H](COP(=O)(O)OP(=O)(O)OP(=O)(O)O)[C@@H](O)[C@H]1O [adenosine triphosphate] (assay: NP40-soluble protein abundance relative to vehicle (solubility fold change) (ratio); higher = more soluble protein in presence of ATP). Conditions: concentration: 8mM.
Procedure, shortened: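 Crude Jurkat lysate, prepared by Dounce homogenisation, was exposed to eight concentrations from 0.1 to 10 mM for 10 min at room temperature and then 3 min at 37 °C. Solubilisation used 0.8% NP40 with benzonase for 60 min at 4 °C, followed by ultracentrifugation and TMT labelling of the supernatant for LC-MS/MS. After vsn normalisation of intensities, each value is the fold change against the detergent-processed vehicle within each replicate, across three independent experiments.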

Sequence of UniProt Q9BZG8 (Q9BZG8 whole entry, one chain of several): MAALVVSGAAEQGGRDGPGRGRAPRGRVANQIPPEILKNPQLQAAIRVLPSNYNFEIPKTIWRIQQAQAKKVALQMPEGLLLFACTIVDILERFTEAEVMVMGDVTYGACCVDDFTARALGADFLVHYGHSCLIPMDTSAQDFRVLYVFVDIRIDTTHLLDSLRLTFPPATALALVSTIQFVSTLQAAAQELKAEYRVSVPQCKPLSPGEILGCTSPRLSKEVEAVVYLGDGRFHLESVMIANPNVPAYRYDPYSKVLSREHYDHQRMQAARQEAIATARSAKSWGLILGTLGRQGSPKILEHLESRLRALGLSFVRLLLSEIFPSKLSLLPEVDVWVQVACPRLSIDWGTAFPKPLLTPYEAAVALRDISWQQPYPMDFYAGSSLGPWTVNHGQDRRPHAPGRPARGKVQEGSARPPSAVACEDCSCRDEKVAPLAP
Sequence of UniProt Q6UW02 (Q6UW02 whole entry, one chain of several): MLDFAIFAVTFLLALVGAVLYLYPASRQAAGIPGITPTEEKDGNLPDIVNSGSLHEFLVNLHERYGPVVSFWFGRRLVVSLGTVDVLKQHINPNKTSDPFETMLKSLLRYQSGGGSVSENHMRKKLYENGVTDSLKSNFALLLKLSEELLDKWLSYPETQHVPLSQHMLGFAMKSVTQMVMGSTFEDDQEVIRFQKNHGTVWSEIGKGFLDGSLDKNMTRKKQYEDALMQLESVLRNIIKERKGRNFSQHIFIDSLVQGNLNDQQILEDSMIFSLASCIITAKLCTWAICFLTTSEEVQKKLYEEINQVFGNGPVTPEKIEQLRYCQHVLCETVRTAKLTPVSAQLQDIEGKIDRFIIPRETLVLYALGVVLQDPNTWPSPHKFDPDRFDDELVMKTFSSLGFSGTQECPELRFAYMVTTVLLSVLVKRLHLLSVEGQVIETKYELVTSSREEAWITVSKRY
Sequence of UniProt O43772 (O43772 whole entry): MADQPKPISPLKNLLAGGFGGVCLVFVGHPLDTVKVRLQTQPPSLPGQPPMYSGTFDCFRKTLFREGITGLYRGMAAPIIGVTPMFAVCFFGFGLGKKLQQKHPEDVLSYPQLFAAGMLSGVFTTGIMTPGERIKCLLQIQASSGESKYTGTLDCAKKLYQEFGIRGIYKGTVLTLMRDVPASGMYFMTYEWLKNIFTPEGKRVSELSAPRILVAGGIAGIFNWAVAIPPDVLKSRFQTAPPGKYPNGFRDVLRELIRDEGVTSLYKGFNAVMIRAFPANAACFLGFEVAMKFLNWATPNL
Sequence of UniProt P04632 (P04632 whole entry, one chain of several): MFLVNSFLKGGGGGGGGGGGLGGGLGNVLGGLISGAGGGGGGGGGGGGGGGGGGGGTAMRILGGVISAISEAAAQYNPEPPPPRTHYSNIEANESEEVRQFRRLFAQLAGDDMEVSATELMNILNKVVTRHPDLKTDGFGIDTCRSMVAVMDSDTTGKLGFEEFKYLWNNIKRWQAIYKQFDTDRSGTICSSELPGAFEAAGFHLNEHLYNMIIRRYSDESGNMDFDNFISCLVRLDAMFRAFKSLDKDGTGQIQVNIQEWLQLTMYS
Sequence of UniProt O43257 (O43257 whole entry): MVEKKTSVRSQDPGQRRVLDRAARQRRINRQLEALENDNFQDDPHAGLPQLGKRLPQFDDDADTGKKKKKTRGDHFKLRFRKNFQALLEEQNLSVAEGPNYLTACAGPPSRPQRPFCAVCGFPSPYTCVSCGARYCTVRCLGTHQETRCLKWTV
Sequence of UniProt Q8NC42 (Q8NC42 whole entry, one chain of several): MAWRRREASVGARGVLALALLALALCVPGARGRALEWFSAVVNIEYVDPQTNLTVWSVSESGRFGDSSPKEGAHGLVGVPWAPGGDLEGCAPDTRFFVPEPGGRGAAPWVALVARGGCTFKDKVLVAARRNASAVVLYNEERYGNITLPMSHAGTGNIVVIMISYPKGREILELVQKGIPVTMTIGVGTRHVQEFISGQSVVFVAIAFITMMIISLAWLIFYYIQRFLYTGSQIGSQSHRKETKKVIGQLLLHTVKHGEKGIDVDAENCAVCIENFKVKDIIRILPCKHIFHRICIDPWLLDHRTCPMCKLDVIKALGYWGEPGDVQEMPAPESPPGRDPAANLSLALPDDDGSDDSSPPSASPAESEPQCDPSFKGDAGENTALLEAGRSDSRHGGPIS
Sequence of UniProt P01130 (P01130 whole entry, one chain of several): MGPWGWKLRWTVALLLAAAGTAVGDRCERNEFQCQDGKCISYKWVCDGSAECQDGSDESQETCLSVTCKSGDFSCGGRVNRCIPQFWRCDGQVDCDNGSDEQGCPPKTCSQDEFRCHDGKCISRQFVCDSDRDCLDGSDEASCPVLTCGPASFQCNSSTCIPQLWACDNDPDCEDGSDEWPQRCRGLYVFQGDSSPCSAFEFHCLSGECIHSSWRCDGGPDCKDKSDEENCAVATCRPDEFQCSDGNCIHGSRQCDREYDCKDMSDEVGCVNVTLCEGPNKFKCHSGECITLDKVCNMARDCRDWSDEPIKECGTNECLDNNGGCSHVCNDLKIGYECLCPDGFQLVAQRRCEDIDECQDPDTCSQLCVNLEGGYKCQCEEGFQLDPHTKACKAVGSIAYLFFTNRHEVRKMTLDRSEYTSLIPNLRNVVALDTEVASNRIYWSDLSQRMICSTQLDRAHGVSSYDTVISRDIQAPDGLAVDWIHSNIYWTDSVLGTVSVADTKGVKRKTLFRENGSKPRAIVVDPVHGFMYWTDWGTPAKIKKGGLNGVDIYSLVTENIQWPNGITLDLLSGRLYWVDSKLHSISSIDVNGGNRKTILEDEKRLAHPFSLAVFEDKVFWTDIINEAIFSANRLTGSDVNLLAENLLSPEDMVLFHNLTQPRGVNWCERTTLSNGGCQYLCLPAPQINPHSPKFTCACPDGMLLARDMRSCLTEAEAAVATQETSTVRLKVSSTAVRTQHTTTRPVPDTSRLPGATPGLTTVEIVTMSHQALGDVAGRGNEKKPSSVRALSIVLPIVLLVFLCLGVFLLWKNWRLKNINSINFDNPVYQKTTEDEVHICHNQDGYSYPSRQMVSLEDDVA
Sequence of UniProt Q9BXS9 (Q9BXS9 whole entry, one chain of several): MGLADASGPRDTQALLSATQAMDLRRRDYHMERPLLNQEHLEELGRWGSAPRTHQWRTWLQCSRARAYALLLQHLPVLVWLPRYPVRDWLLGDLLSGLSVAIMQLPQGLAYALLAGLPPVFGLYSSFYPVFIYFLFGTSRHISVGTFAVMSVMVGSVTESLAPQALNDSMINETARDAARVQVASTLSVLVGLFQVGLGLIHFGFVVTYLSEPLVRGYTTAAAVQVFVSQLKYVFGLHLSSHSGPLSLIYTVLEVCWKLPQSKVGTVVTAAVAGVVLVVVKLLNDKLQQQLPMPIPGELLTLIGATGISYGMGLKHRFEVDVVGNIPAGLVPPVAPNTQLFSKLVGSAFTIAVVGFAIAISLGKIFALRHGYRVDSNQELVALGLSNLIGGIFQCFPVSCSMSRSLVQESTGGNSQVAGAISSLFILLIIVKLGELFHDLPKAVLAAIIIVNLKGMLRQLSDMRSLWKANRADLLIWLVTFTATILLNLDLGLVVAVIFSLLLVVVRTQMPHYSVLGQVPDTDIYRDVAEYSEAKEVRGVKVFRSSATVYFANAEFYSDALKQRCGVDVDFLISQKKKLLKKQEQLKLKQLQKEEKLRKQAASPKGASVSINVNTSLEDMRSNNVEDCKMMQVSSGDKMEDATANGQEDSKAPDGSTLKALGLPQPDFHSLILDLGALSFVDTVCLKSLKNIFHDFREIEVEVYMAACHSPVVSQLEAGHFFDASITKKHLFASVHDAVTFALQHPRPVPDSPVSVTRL
Sequence of UniProt O00754 (O00754 whole entry): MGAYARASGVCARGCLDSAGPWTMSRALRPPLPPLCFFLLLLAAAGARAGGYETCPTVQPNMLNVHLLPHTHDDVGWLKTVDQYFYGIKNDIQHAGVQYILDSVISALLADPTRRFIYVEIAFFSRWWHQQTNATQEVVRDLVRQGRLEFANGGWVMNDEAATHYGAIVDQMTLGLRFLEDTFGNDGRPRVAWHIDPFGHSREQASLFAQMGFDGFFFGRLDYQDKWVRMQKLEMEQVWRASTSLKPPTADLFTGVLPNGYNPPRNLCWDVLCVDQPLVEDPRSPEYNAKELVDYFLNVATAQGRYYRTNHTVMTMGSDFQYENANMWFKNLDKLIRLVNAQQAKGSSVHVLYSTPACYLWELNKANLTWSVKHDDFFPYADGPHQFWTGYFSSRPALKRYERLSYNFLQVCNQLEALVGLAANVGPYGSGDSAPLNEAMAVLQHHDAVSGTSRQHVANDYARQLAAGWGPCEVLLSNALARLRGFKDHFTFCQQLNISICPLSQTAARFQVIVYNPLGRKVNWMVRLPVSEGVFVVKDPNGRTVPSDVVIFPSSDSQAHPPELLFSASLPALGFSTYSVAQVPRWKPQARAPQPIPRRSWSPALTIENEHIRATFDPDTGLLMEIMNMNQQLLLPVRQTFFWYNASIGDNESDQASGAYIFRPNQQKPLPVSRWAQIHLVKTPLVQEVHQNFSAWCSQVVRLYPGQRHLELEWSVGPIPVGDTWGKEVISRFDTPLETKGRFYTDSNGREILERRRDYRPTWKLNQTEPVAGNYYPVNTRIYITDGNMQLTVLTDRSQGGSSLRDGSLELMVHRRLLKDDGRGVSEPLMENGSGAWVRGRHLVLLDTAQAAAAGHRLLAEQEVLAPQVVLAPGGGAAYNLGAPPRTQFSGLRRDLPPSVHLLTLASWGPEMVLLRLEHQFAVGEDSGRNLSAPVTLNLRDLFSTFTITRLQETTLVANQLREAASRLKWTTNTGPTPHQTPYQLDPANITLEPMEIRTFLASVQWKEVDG
Sequence of UniProt P78549 (P78549 whole entry, one chain of several): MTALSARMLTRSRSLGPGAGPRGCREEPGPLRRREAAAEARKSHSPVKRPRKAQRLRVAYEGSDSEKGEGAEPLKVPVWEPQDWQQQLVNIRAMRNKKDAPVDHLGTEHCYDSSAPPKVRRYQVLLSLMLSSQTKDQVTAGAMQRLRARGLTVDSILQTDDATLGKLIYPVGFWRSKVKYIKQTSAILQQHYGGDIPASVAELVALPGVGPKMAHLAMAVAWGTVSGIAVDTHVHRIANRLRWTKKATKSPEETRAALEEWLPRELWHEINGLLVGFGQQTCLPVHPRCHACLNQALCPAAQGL

Target	NP40-soluble protein abundance
E7EQI7|Q12768 (UniProt Q12768)	1.07 ± 0.068
XYLB (UniProt O75191)	0.99 ± 0.075
H7C0H2|Q96EV2|H0Y3K4 (UniProt Q96EV2)	0.958 ± 0.067
H3BPD5|P78549|P78549-2|P78549-3 (UniProt P78549)	1.72 ± 0.19
J3KTL2|Q07955 (UniProt Q07955)	1.89 ± 0.097
G3XAG1|Q96ME7|Q96ME7-3 (UniProt Q96ME7)	1.88 ± 0.046
E9PJN1|O75676|O75676-2 (UniProt O75676)	1.31 ± 0.26
H0YM92|J3KMZ9|P01130|P01130-5|H0YMD1|P01130-4 (UniProt P01130)	0.9771 ± 0.0072
J3KPF0 (UniProt Q9Y4D8)	1.02 ± 0.08
DYNC1LI2 (UniProt O43237)	0.92 ± 0.075
F8WCD0|Q8NC42 (UniProt Q8NC42)	0.945 ± 0.021
MAN2B1 (UniProt O00754)	0.917 ± 0.038
A0A0A0MTB8|Q8NI36 (UniProt Q8NI36)	2.12 ± 0.14
A0A0C4DGQ5|P04632 (UniProt P04632)	0.885 ± 0.0089
B7ZBA0|Q8NI27 (UniProt Q8NI27)	2.4 ± 0.17
UniProt A7KAX9|A7KAX9-2	0.904 ± 0.04
H0YLE6|Q9NWH9|H0YNF3 (UniProt Q9NWH9)	1.08 ± 0.032
A0A0D9SEU5|Q6VN20|Q6VN20-3|R4GMX8 (UniProt Q6VN20)	0.935 ± 0.028

Target	NP40-soluble protein abundance
I3L0W4|Q96F10 (UniProt Q96F10)	0.94 ± 0.025
UniProt E9PSI1	0.958 ± 0.044
K7ELH7|K7ENE2|Q8IVV7 (UniProt Q8IVV7)	0.931 ± 0.094
G3V0I5|P49821|P49821-2 (UniProt P49821)	0.962 ± 0.052
E9PJI1|Q92993-3|Q92993-4|Q92993|Q92993-2 (UniProt Q92993)	1.06 ± 0.21
G3XAC1|Q9BXS9|Q9BXS9-3|Q9BXS9-7|A0A0C4DFT5|Q9BXS9-4|Q9BXS9-5 (UniProt Q9BXS9)	0.867 ± 0.074
ZNHIT1 (UniProt O43257)	1.16 ± 0.037
UniProt O75081|O75081-2|O75081-4	0.888 ± 0.082
I3L1H5|Q9BZG8 (UniProt Q9BZG8)	0.987 ± 0.16
E9PHG5|Q6UW02 (UniProt Q6UW02)	1.02 ± 0.1
B4DT96|C9JYA1|O15504|O15504-2 (UniProt O15504)	1.42 ± 0.26
UniProt O15169|O15169-2	1 ± 0.047
F8W060|Q9BZF1 (UniProt Q9BZF1)	0.964 ± 0.013
PDXK (UniProt O00764)	0.989 ± 0.058
B0QY89|Q9Y262 (UniProt Q9Y262)	1.6 ± 0.1
J3KTE4|J3QR09|P84098 (UniProt P84098)	0.908 ± 0.057
TMEM120B (UniProt A0PK00)	1.15 ± 0.13
SLC25A20 (UniProt O43772)	0.884 ± 0.028
